Screening data: PubChem, several laboratories
sEH activator: activators of human soluble epoxide hydrolase; P34913; AID 717; purified human sEH enzymatic activity, activator screen; 91,000 compounds, 0.04% hits; activation, % at 2 µM; in the data active = activation above about 37%
CYP2C19 activ: activators of human cytochrome P450 2C19. 96,000 tested, under 10 active. P33261. recombinant CYP2C19, luciferin-H EGE luminescence; hits give high values; 0 = fully inhibited enzyme, 1 = untreated enzyme. activation factor at 5 µM;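 active = activation factor of at least 2 at 5 µM in the primary screen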;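 also: 0 = wells with 2.5 mM tranylcypromine and 1 = vehicle-only wells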
CYP2C9 inhib: blocks human cytochrome P450 2C9. P11712. CYP2C9 Supersomes, luciferin-H conversion, luminescence. inhibition, % at 5 µM. 96,000 compounds, 20% hits. AID 777;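 active = blocking of liver enzyme CYP2C9 beyond about 50% at 5 µM, limit read from the data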
Target sequence (P11712 whole entry, looked up): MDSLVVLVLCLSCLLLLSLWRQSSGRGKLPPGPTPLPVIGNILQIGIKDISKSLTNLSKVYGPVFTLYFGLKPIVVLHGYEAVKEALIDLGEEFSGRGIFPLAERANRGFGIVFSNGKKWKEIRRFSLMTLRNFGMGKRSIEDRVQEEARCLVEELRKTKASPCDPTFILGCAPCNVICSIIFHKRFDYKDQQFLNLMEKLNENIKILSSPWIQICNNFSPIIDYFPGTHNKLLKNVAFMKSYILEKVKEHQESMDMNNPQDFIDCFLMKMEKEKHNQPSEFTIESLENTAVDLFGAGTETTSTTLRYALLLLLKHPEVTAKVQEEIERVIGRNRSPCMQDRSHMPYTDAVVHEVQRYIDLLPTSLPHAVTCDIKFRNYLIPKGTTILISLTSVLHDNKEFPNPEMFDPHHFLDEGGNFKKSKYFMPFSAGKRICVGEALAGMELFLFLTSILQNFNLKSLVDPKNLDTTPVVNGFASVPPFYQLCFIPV
CYP2C19 inh: blocks human cytochrome P450 2C19; inhibition, % at 5 µM; P33261; 96,000 compounds, 21% hits; CYP2C19 Supersomes, luciferin-H EGE luminescence, 30 min;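 active = CYP2C19 inhibition above a set limit at 5 µM in the primary screen, cut at about 50% in these data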;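 also: plate controls were negative control wells for no effect and 2.5 mM tranylcypromine positive control for full effect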
sEH inh: inhibitors of human soluble epoxide hydrolase; 91,000 compounds, 0.34% hits; P34913; AID 707; recombinant human sEH enzymatic activity assay; inhibition, % at 2 µM; in the data active = inhibition above about 80%
CYP2C9 act: activators of human CYP2C9 | P11712 | recombinant CYP2C9, luciferin-H conversion, luminescence; hits give high values; factor 1 = untreated enzyme, 0 = blocked | activation factor at 5 µM | 96,000 compounds, 1.4% hits | AID 1024;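 active = activation factor of 2 or more for CYP2C9 at a 5 µM dose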;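 also: 0 = sulfaphenazole-blocked wells and 1 = vehicle-only wells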
An asterisk follows results filed as active. Sampled rows, rich in hits. Any-hit rate of the full collection: about 27%.

For O=C(/C=C/N1CCOCC1)c1cc2ccccc2o1 the results were sEH activator -13, CYP2C19 activ 0.9, CYP2C9 inhib 77*, CYP2C19 inh 9, sEH inh 13 and CYP2C9 act 0.2.
CCOC(=O)N1CCN(C(=O)c2ccc3c(=O)n4c(nc3c2)CCCCC4)CC1 was read as sEH activator 14, CYP2C19 activ 0.8, CYP2C9 inhib 8, CYP2C19 inh 19, sEH inh -17 and CYP2C9 act 0.9.
Screening CCCCCCCC(=O)NC(Nc1ccc(S(N)(=O)=O)cc1)C(Cl)(Cl)Cl (stereo unspecified) returned sEH activator 4, CYP2C19 activ 0.9, CYP2C9 inhib 77*, CYP2C19 inh 15, sEH inh -6 and CYP2C9 act 0.2.
Screening C=CCC(C)(NCc1ccccc1)c1ccccc1 (stereo unspecified) returned sEH activator -4, CYP2C19 activ 0.4, CYP2C9 inhib 8, CYP2C19 inh 62*, sEH inh 5 and CYP2C9 act 0.9.
Fc1ccccc1N1CCN(C(c2cccs2)c2nnnn2CCc2ccccc2)CC1 (stereo unspecified) was read as sEH activator -6, CYP2C19 activ 0.3, CYP2C9 inhib 57*, CYP2C19 inh 70*, sEH inh 7 and CYP2C9 act 0.4.
For Cc1cc(Cl)ccc1OCC(=O)NCCOc1nc(N2CCOCC2)nc(N2CCOCC2)n1 the results were sEH activator -20, CYP2C19 activ 0.8, CYP2C9 inhib 23, CYP2C19 inh 19, sEH inh 20 and CYP2C9 act 0.8.
O=C(NCC1CCCO1)C1CCN(c2ccc(S(=O)(=O)N3CCCC3)cc2)CC1 (stereo unspecified) was read as sEH activator -18, CYP2C19 activ 1, CYP2C9 inhib 44, CYP2C19 inh 1, sEH inh 19 and CYP2C9 act 0.6.
Screening CN(C)c1ccc(/C=C2\C(=O)N(c3ccc([N+](=O)[O-])cc3)N=C2N2CCOCC2)cc1 returned sEH activator -6 and sEH inh 10.
`COc1ccccc1NC(=O)c1ccc(-n2cccn2)nc1` gave sEH activator -3, CYP2C19 activ 0.9, CYP2C9 inhib -97, CYP2C19 inh 7, sEH inh 2 and CYP2C9 act 2*.
Screening CCCC(=O)N1CCN(c2ccc(NC(=O)c3ccco3)cc2)CC1 returned sEH activator 7, CYP2C19 activ 0.9, CYP2C9 inhib 1, CYP2C19 inh 7, sEH inh -6 and CYP2C9 act 1.
O=C(Nc1nncs1)C1(c2ccccc2)CCCC1 was read as sEH activator 0, CYP2C19 activ 1, CYP2C9 inhib 41, CYP2C19 inh 5, sEH inh 5 and CYP2C9 act 0.6.
Screening CCCCOc1ccc2c(C)cc(=O)oc2c1OCCCC returned sEH activator -3 and sEH inh 6.
O=C(O)C1CCN(c2nc(-c3ccccc3)nc3c2oc2ccccc23)CC1 was read as sEH activator 11, CYP2C19 activ 1, CYP2C9 inhib -16, CYP2C19 inh -1, sEH inh -11 and CYP2C9 act 1.2.
CC(=O)Nc1ccc2nc(C)n(Cc3ccc(Cl)cc3)c(=O)c2c1 was read as sEH activator 15 and sEH inh -15.
For O=C(CSCCO)Nc1nccs1 the results were sEH activator 15, CYP2C19 activ 0.9, CYP2C9 inhib -24, CYP2C19 inh 6, sEH inh -18 and CYP2C9 act 1.2.
For O=C(Nc1ccccc1)C1CC=CCC1C(=O)OCC1CCCO1 (stereo unspecified) the results were sEH activator -3, CYP2C19 activ 0.8, CYP2C9 inhib 8, CYP2C19 inh 22, sEH inh 4 and CYP2C9 act 0.9.
O=C(OCc1c(Cl)cccc1Cl)c1cccnc1 was read as sEH activator -5, CYP2C19 activ 0.1, CYP2C9 inhib 22, CYP2C19 inh 86*, sEH inh 5 and CYP2C9 act 0.8.
CC(=O)N1c2ccc(S(=O)(=O)CCC(=O)O)cc2CC1C (stereo unspecified) was read as sEH activator -12, CYP2C19 activ 1.1, CYP2C9 inhib -12, CYP2C19 inh -14, sEH inh 10 and CYP2C9 act 1.1.
For CS(=O)(=O)N(CC(=O)Nc1ccccc1C(=O)NCc1ccco1)c1ccc2c(c1)OCCO2 the results were sEH activator 14, CYP2C19 activ 0.6, CYP2C9 inhib 91*, CYP2C19 inh 37, sEH inh -13 and CYP2C9 act 0.1.
For Cc1ccc(-c2nnc(CSc3nc4cc5c(cc4cc3C)OCO5)o2)cc1 the results were sEH activator -9, CYP2C19 activ 0.7, CYP2C9 inhib 65*, CYP2C19 inh 32, sEH inh 8 and CYP2C9 act 0.4.
`Cc1cccc(NC(=O)CNc2cc(C)ccc2C)c1` gave sEH activator 7, CYP2C19 activ 0.2, CYP2C9 inhib 26, CYP2C19 inh 84*, sEH inh -7 and CYP2C9 act 0.7.
Screening CCOC(=O)c1c(NC(=O)C(C)N2CCN(C(=O)c3ccco3)CC2)sc2c1CCCC2 (stereo unspecified) returned sEH activator 1, CYP2C19 activ 0.2, CYP2C9 inhib 100*, CYP2C19 inh 77*, sEH inh -3 and CYP2C9 act 0.
Cc1ccc(NC(=O)Cn2cncc2-c2ccc([N+](=O)[O-])cc2)cc1C was read as sEH activator -2, CYP2C19 activ 0.8, CYP2C9 inhib 7, CYP2C19 inh 24, sEH inh 2 and CYP2C9 act 0.9.
COc1ccc(NC(=O)CSc2nc3c(c(=O)n2-c2ccc(F)cc2)SCC3)cc1 was read as sEH activator 1, CYP2C19 activ 0.6, CYP2C9 inhib 62*, CYP2C19 inh 41, sEH inh -1 and CYP2C9 act 0.4.
O=C(OCCOc1ccccc1Cl)c1ccc(-n2cnnn2)cc1 was read as sEH activator 3, CYP2C19 activ 0.5, CYP2C9 inhib 46, CYP2C19 inh 47, sEH inh -3 and CYP2C9 act 0.5.
Cc1ccccc1NC(=O)CC(O)(C(F)(F)F)C(F)(F)F was read as sEH activator 6, CYP2C19 activ 0.5, CYP2C9 inhib 27, CYP2C19 inh 47, sEH inh -6 and CYP2C9 act 0.7.
For COc1ccc(-c2nnc(SCC(=O)NC(=O)NCc3ccco3)o2)cc1 the results were sEH activator 4, CYP2C19 activ 0.5, CYP2C9 inhib -18, CYP2C19 inh 52*, sEH inh -3 and CYP2C9 act 1.2.
